# Screens deposited in PubChem by National Center for Advancing Translational Sciences (NCATS).
# SMN2 splice up: SMN2 splice variant enhancement; HEK293 SMN2-luciferase splicing reporter, luminescence, 30-36 h; Potency, µM (top dose mostly 46.1 µM), actives largely listed as activators; 2.8% of 210,000 active; AID 1458; further: nearly all actives have a fitted effect of over 55% in size
#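 HEK293 cells carry an SMN2 […]–luciferase reporter in which exon 7 inclusion puts luciferase in frame. Cells were plated 10-12 h before compound addition, then incubated 30-36 h at 37C. ONE-Glo luminescence was read; sodium butyrate at 4.5 mM final served as control.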
# ELG1 genotox: induces genotoxicity in HEK293T cells with luciferase-tagged ELG1; HEK293T ELG1-luciferase reporter, luminescence, 16 h; Potency, µM (top dose mostly 46 µM), actives largely listed as activators; 1.3% of 330,000 active; AID 504466; further: nearly all actives have a fitted effect of over 60% in size
#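 Genotoxic stress is detected as increased luminescence from luciferase-tagged ELG1 in HEK293T cells, measured with ONE-Glo after a 16 hr treatment at 37 °C.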
# FLuc modulator: inhibits or activates purified firefly luciferase, miR-21 counter-screen. purified FLuc, Km substrates, luminescence inhibition. Potency, µM (doses to about 57.5 µM), actives largely listed as inhibitors. 6.9% of 360,000 active. AID 588342; further: nearly all actives have a fitted effect of over 55% in size
# Target sequence (P08659 whole entry, looked up): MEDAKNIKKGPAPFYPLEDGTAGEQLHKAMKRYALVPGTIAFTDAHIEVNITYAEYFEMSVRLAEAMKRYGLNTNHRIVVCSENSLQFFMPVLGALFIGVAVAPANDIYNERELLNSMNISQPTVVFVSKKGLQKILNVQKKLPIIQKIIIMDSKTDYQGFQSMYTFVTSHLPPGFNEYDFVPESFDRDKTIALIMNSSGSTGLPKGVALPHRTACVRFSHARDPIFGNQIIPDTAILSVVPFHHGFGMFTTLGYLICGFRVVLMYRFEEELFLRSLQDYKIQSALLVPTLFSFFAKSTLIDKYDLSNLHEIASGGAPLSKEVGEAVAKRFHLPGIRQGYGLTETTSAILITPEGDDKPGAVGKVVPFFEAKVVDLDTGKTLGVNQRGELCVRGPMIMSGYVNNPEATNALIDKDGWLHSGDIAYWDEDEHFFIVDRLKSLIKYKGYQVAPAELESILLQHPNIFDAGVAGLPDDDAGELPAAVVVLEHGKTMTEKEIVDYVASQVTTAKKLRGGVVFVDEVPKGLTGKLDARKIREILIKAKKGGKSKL
#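 Purified P. pyralis luciferase, 10 nM final, with Km-level 10 uM D-luciferin and 10 uM ATP in 50 mM Tris acetate pH 7.5, 10 mM Mg acetate, 0.01% Tween-20, 0.05% BSA; 6-point qHTS titration about 60 µM downward; luminescence read.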
# Rab9 promoter act: Rab9 promoter activation; Potency, µM (titrated, usually from 9.22 µM), actives largely listed as activators; 2.8% of 320,000 active; Huh7 Rab9 promoter-luciferase reporter, luminescence, 24 h; further: nearly all actives have a fitted effect of over 60% in size
#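 Promoter activation is measured as luciferase luminescence in Huh7 cells stably transfected with a Rab9 promoter–luciferase construct, following 24 h compound exposure at 37 °C and 10 min reagent incubation at ambient temperature.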
# NPC1 prom act: activators of NPC1 promoter; AID 485313; 2.4% of 320,000 active; Huh7 NPC1 promoter luciferase reporter, 24 h; Potency, µM (doses to about 9.22 µM), hits mostly activators; further: nearly all actives have a fitted effect of over 60% in size
#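 Stable NPC1-promoter luciferase Huh7 line; cpd (DMSO) 24 h, 37 °C, 5% CO2; Amplite luciferase reagent 10 min RT; luminescence readout. qHTS format.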
# Luc counter: Kinase-Glo luciferase inhibition (counter-screen) | Q27757 | Kinase-Glo luciferase, ATP luminescence, 8 min | Potency, µM (titrated, usually from 38.3 µM), usual class: inhibitors | 0.28% of 200,000 active | AID 1379; further: nearly all actives have a fitted effect of over 60% in size
#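 Recombinant Kinase-Glo luciferase, 10 uM ATP (linear range), luciferin; imidazole pH 7.2 / KCl / MgCl2 / Tween / BSA buffer; 8 min RT; luminescence.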
# Numbers stand for hits; – = inactive; ? = inconclusive; · = no result given; [ ] = another dose, or the depositor's remark. Sampled rows, rich in hits. Any-hit rate of the full collection: about 7.5%. The call rests on the fitted dose curve; in most records, active means well fitted curve in the direction sought with a large enough effect; inconclusive means small, poorly fitted or top-dose-only effect, or another doubt; inactive means no such curve, though single readings can be large; an effect the other way counts as inactive or inconclusive.
SMILES,SMN2 splice up,ELG1 genotox,FLuc modulator,Rab9 promoter act,NPC1 prom act,Luc counter
COC(=O)c1cc2occc2n1CC(=O)Nc1ccc(N(C)C)cc1,–,·,–,·,·,·
CCOC(=O)c1sc2nc(N3CCOCC3)c3c(c2c1N)CC(C(C)C)OC3 (stereo unspecified),·,–,–,–,–,–
COc1ccc(Cl)cc1NC(=O)CSC1=Nc2ccccc2C2=NC(CC(=O)NCc3cccs3)C(=O)N12 (stereo unspecified),–,·,–,·,·,·
Cc1nc2c(-c3ccccc3)cnn2c(N2CCOCC2)c1C,·,6.5µM,3µM,1.3µM,2.5µM,·
Cc1cccc(OCC(=O)NCC2(N3CCN(C)CC3)CCCCC2)c1C,·,·,–,·,·,·
Cc1ccccc1OCC(O)Cn1nnc2ccccc21 (stereo unspecified),11µM,?,21µM,3.5µM,?,–
COc1ccc(N2CCOCC2)c(NC(=O)c2ccc3c(c2)OCO3)c1,·,–,–,–,–,·
CCCNc1ccc(C(=O)OCC)cc1[N+](=O)[O-],–,?,26.9µM,?,?,–
CCOC(=O)C1CCN(C(=O)c2cc3c(ccc4ccccc43)o2)CC1,·,9.2µM,12µM,0.45µM,2.5µM,·
CCOc1ccccc1CN1CCNC(=O)C1CC(=O)N(C)C1CCOCC1 (stereo unspecified),·,–,–,–,–,·
Cc1ccc(-c2cc(N)n(-c3ccc(F)cc3)n2)cc1,13µM,23µM,9.5µM,3.5µM,?,–
CCOc1ccc(/C=C/c2nc3ccccc3n2S(=O)(=O)c2ccc(Br)cc2)cc1,2.8µM,·,0.85µM,·,·,·
O=C(Cn1nnc(-c2ccccc2Cl)n1)N1CCCCC1,·,?,17µM,4µM,?,·
COc1cc(NC(=O)c2ccccc2)c(C)cc1NC(=O)CC(CC(=O)O)c1ccccc1 (stereo unspecified),·,–,13µM,–,–,·
C=CCNC(=O)/C(C#N)=C/c1ccccc1Cl,–,–,?,–,–,–
COc1ccccc1C(=O)Nc1ccc2c(C)cc(=O)oc2c1,·,?,?,1.58µM,2µM,·
COc1ccc2nc(NC(=O)Nc3ccccc3)sc2c1,0.89µM,?,0.48µM,0.71µM,?,–
O=C(Nc1cccc2nsnc12)c1ccc2c(c1)OCCO2,?,?,11µM,3.5µM,?,–
CCc1ccc(NC(=O)C2CCCN(S(=O)(=O)c3cccc4nsnc34)C2)cc1 (stereo unspecified),–,·,–,·,·,·
N/C(=N\OC(=O)c1ccc(Br)o1)c1ccccn1,12.6µM,?,2.69µM,2.24µM,0.562µM,?
Cc1ccc(C2=N/C(=C/N3CCOCC3)C(=O)O2)cc1,11.2µM,16.4µM,12µM,3.55µM,?,–
O=C1CC[C@@H](C(=O)O)N1,·,–,–,–,–,·
O=C(O)CCn1cc(C2CC(c3ccccc3)=NN2c2ccccc2)c(-c2ccccc2)n1 (stereo unspecified),–,–,19µM,–,–,–
Cc1ccc(-n2ncc3c(N4CCCCCC4)ncnc32)cc1,·,·,0.12µM,·,·,·
CCN(CC)S(=O)(=O)c1ccc(NC(=O)[C@H](CSCc2ccccc2)N2Cc3ccccc3C2=O)cc1,4.5µM,·,–,·,·,·
SMILES,SMN2 splice up,ELG1 genotox,FLuc modulator,Rab9 promoter act,NPC1 prom act,Luc counter
Cc1csc2c(N3CCN(C(=O)Nc4ccc(OC(F)(F)F)cc4)CC3)ncnc12,·,–,–,–,–,·
COc1ccc(-c2cc(C(F)(F)F)nc(SCC(=O)NCc3ccco3)n2)cc1OC,–,–,–,–,–,–
O=C1/C(=C/c2cccc(Cl)c2)CSc2sccc21,·,–,–,–,–,·
CC(C)n1cc(CN2CCN(C)C(CCO)C2)c2ccccc21 (stereo unspecified),·,–,–,–,–,·
N/C(=N\OC(=O)c1cccc(F)c1)c1ccccn1,·,?,1.07µM,1.58µM,3.55µM,·
CCCc1nnc(SCC(=O)N2CCCC(C)C2)n1CCOC (stereo unspecified),–,–,–,–,–,–
O=C(Cc1cc(=O)[nH][nH]1)N/N=C/C(Cl)=C/c1ccccc1,?,–,24µM,–,–,–
O=C(N/N=C/C(Cl)=C/c1ccccc1)c1ccccc1F,·,?,12µM,?,?,·
O=C(/C=C/c1ccc2c(c1)OCO2)N1CCCCC1,·,?,12µM,1.6µM,3.5µM,·
Cc1ccc(C(=O)Nc2ccc3ccccc3n2)cc1,·,?,1.7µM,0.63µM,3.2µM,·
N/C(=N\OCc1ccc([N+](=O)[O-])cc1)c1ccccn1,0.794µM,0.082µM,0.379µM,?,?,10µM
C[N+](C)(C)CC(=O)N1CCN(c2ccc3ccccc3n2)CC1,·,–,–,–,–,·
COc1ccc2cc(C(=O)N3CCc4ccccc43)[nH]c2c1,·,?,0.953µM,3.98µM,?,·
COC(=O)CCCCCCCCC(=O)Nc1nc2ccccc2s1,–,–,–,–,–,–
O=C(Nc1ccc(Cl)cc1)NC1CCCCC1,11µM,–,?,2.5µM,1.1µM,–
COc1ccc(Cc2noc(-c3ccccc3)n2)cc1OC,–,–,–,–,–,–
CCc1nnc(/N=C/c2c(O)n(-c3ccc(Cl)cn3)c(=O)c3ccccc23)s1,–,–,2.7µM,–,–,–
Cc1[nH]c2ccccc2c1/C=N/Nc1ccccc1[N+](=O)[O-],–,–,17µM,?,–,–
Cc1ccc(N2CC(C(=O)OCC(=O)Nc3ccc(Cl)cc3)CC2=O)cc1 (stereo unspecified),·,–,–,–,–,·
CCOC(=O)Nc1nc(-c2ccc(F)cc2F)cs1,–,–,19µM,?,?,–
COc1ccc(C(=O)Nc2ccccc2C(=O)NC(Cc2ccc(O)cc2)C(=O)NNC(=O)c2ccccc2Cl)cc1 (stereo unspecified),–,–,13.5µM,–,–,–
COc1cccc(N2CC(NS(=O)(=O)c3cccnc3)CC2=O)c1 (stereo unspecified),·,–,–,–,–,·
CCNC(=O)[C@H]1O[C@@H](n2cnc3c(N)nc(NCCc4ccc(CCC(=O)O)cc4)nc32)[C@H](O)[C@H]1O,–,·,·,·,·,–
Cc1ccc(C)c(OCc2cc(C(=O)N3CCN(c4ccccc4C)CC3C)no2)c1 (stereo unspecified),·,–,–,–,–,·
CCOC(=O)c1csc(NC(=O)c2ccccc2)n1,11.2µM,8.2µM,12µM,1.78µM,3.16µM,–
SMILES,SMN2 splice up,ELG1 genotox,FLuc modulator,Rab9 promoter act,NPC1 prom act,Luc counter
Cc1ccccc1C(=O)N/N=C/c1cccc2ccccc12,·,–,5.36µM,–[1.84 µM],–,·
Cc1ccc(C(=O)Nc2ncccc2O)cc1S(=O)(=O)N1CCCCC1,·,–,–,–,–,·
COc1ccc(-c2nnc(SCc3csc(N)n3)n2C)cc1,·,–,–,–,–,·
COc1cccc(CNn2cnnc2)c1O,·,–,–,–,–,–
COc1ccccc1CCNC(=O)c1ccc(NC(=O)N2CC(C)Sc3ccccc32)cc1 (stereo unspecified),–,·,–,·,·,·
CCOC(=O)c1c(Nc2ccc(O)cc2)nnc(-c2ccccc2)c1-c1ccccc1,–,·,–,·,·,·
Fc1ccc(CSc2ccc(-c3cccs3)nn2)cc1,5µM,?,?,?,?,–
COCCn1c(SCC(=O)Nc2ccc(C)cc2)nc2c(oc3ccccc32)c1=O,?,?,–,–,–,–
Cc1ccc(NC(=O)Cn2c(=O)n(Cc3ccco3)c(=O)c3oc4ccccc4c32)cc1C,·,·,–,·,·,·
COC(=O)Cc1csc(Nc2ccccc2Cl)n1,?,?,19µM,3.5µM,?,–
CC(=O)Oc1oc(-c2ccccc2)nc1/C=N/c1ccccn1,?,?,21.3µM,–,–,?
